These results are taken from PubChem BioAssay.

For part of these data: Entries with a potency or affinity are not part of this list. Calls of active or inactive are those of the source.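 How the source made its calls, unless noted: active means compound raising the membrane signal above positive-control mean plus 3 SD in both repeats, and a primary screen hit; inactive means the rest.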

The subject of assay [1] is TRPC4 beta (transient receptor potential cation channel C4), mouse. Put plainly: TRPC4 cation channel opening, retest – cell-based, Fluo4 calcium, HEK293 TRPC4beta/mu-opioid, duplicates, 10 µM, confirmation (AID 2426;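 active means fluorescence ratio normalized to control raised more than 50% in primary screen plus both repeat runs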;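 on activation: percent rise of integrated ratio over buffer wells lacking compound which define 0%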). As to conditions: Fluo4 calcium fluorescence, at 10 µM; stronger effect = higher value.
Assay [2] has as its system transient receptor potential cation channel C4 beta (TRPC4), mouse. Put plainly: TRPC4 cation channel opening, second retest – cell-based, second round, Fluo4, HEK293 TRPC4beta/mu-opioid, 1 µM, confirmation (AID 2461;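 active means primary screen active and over 50% activation in each of two duplicate runs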). As to conditions: Fluo4 calcium fluorescence, at 1 µM; stronger effect = higher value.
The subject of assay [3] is TRPC4 (transient receptor potential cation channel C4 beta), mouse. In words: potentiation of DAMGO EC20 TRPC4 response – cell-based, second round, Fluo-4, HEK293 TRPC4beta/mu-opioid, 1 µM, confirmation (AID 2554;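 active means primary screen hit whose fluorescence ratio, in both repeats, exceeds the weak agonist control mean by 3 SD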). The settings on record: DAMGO EC20, Fluo-4 calcium flux, at 1 µM; stronger effect = higher value. A general note: Calcium flux is commonly read through the fluorescence of an indicator in the cells.

For assay [4], the system named is TRPC4 beta (transient receptor potential cation channel C4), mouse. Put plainly: potentiation of DAMGO EC20 TRPC4 response – cell-based, Fluo-4, HEK293 TRPC4beta/mu-opioid, confirmation (AID 2555;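 active means primary screen hit whose calcium fluorescence ratio, in both repeats, exceeds the weak agonist control mean by 3 SD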). The settings on record: DAMGO EC20, Fluo-4 calcium flux, at 10 µM; stronger effect = higher value.
In assay [5] the target is Short transient receptor potential channel 4 (Mus musculus) (UniProt Q9QUQ5). In words: blockers of DAMGO-evoked TRPC4 calcium flux – cell-based, Fluo4, HEK293 TRPC4beta/mu-opioid, confirmation (AID 2636;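 active means calcium signal cut by more than 3 SD below the full-agonist control yet still positive, in both repeats and the earlier primary screen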). As to conditions: at 10 µM; stronger effect = higher value.
For assay [6] the target is unchanged. Put plainly: blockers of DAMGO-evoked TRPC4 calcium flux – cell-based, second round, Fluo4, HEK293 TRPC4beta/mu-opioid, 1 µM, confirmation (AID 2637;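 active means calcium signal ratio cut to more than 3 SD under the fully stimulated control mean yet still positive, in both repeats and the primary screen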;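 on inhibition: percent of integrated ratio relative to wells lacking test compound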). The settings on record: at 1 µM; stronger effect = higher value.
Assay [7] has the same target. In words: calcium entry via TRPC4 opening agents – cell-based, HEK293 TRPC4/mu-opioid, Fluo-4 calcium, dose response (AID 434937;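 active means primary screen activator hit with a dose response curve and TRPC4 channel activation at any tested dose; inactive means no activation, no dose response, or not a primary hit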).
For assay [8] the target is unchanged. Put plainly: potentiation of DAMGO-evoked TRPC4 calcium signal – cell-based, HEK293 TRPC4/mu-opioid, Fluo-4 calcium, EC20 DAMGO, dose response (AID 434941;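 active means earlier screen potentiator hit that boosts the TRPC4 ion channel at some dose, with a dose response; inactive means no potentiation, no dose response, or not a prior hit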;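 further: calcium entry triggered by an EC20 dose of DAMGO at the co-expressed mu-opioid receptor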).
Assay [9] deals with Short transient receptor potential channel 6 (Mus musculus) (UniProt Q61143). In words: TRPC6 blockade by TRPC4 inhibitor hits – cell-based, HEK293, membrane potential dye, duplicate, selectivity assay for TRPC4 inhibitor project, confirmation (AID 434948;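 active means active in primary screen and both duplicates, each dropping signal beyond three positive-control SD with fluorescence still positive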). The settings on record: HEK293 TRPC6, membrane potential dye fluorescence, at 10 µM, stimulated with maximal-effect acetylcholine; stronger effect = higher value.

For assay [10] the target is unchanged. Put plainly: TRPC6 opening by TRPC4 activator hits – cell-based, HEK293, membrane potential dye, duplicate, selectivity assay for TRPC4 activator project, confirmation (AID 434950;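 active means membrane potential signal rise above negative control mean plus 3 SD in both duplicates, also active in the earlier TRPC4 screen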). The settings on record: HEK293 TRPC6, membrane potential fluorescence, at 10 µM; activation: stronger effect = higher value; outcome: activation.
Assay [11] has the same target. In words: positive modulators of mouse TRPC6 channel – HEK293 cells, membrane potential dye, duplicate, selectivity assay for TRPC4 potentiator project, confirmation (AID 434952). The settings on record: HEK293 TRPC6, membrane potential dye fluorescence, at 10 µM, maximal acetylcholine added after compound; stronger effect = higher value.
Assay [12] deals with Short transient receptor potential channel 4 (Mus musculus) (UniProt Q9QUQ5). In words: calcium flux activators in TRPC4/5HT1a cells, counter-screen for TRPC4 activator project, cell-based, second counter screen, HEK293 TRPC4/5HT1a, Fluo-4 (AID 434977;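 active means calcium signal rise above buffer-control mean plus 5 SD in both duplicates, and also a hit in the primary screen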). As to conditions: Fluo-4 calcium flux, at 10 µM; stronger effect = higher value.
Assay [13] in a line: serotonin-gated TRPC4 signal block – cell-based, second counter screen, HEK293 TRPC4/5HT1a, Fluo-4, counter-screen for TRPC4 inhibitor project, confirmation (AID 434978;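 active means primary screen active whose calcium signal fell more than 3 SD beyond the full-serotonin control mean in both duplicate plates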;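 on outcome: serotonin given first at submaximal then at maximal dose after compound preincubation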). As to conditions: Fluo-4 calcium flux, at 10 µM, serotonin added to trigger calcium flux; stronger effect = higher value.
The subject of assay [14] is TRPC4 (mouse), co-expressed with 5HT1a in HEK293. In words: enhancement of serotonin-evoked TRPC4 response – cell-based, second counter screen, HEK293 TRPC4/5HT1a, Fluo-4, counter-screen for TRPC4 potentiator project, confirmation (AID 434979;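 active means signal rise over 3 SD above mean of control wells given weak agonist, in both repeats and first screen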). As to conditions: Fluo-4 calcium flux, at 10 µM, serotonin added at its EC20 dose; stronger effect = higher value. A general note: Counterscreens check selectivity or assay interference.

Assay [15] in a line: nonspecific calcium rise without TRPC4 – cell-based, HEK293 mu-opioid receptor line, counter-screen for TRPC4 activator project, confirmation (AID 449723;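 active means hit in primary screen, with calcium signal over 5 SD above buffer well mean in both duplicates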;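 further: counter screen cells carry the mu-opioid receptor alone and lack TRPC4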). As to conditions: HEK293 mu-opioid cells, Fluo-4 calcium fluorescence, at 10 µM; stronger effect = higher value.
Assay [16] in a line: nonspecific potentiation of DAMGO calcium response – cell-based, HEK293 mu-opioid receptor line, counter-screen for TRPC4 allosteric potentiator project, confirmation (AID 449724;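 active means calcium signal rise more than 3 SD above the low-dose agonist control mean, in both duplicate plates and the primary screen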;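 further: HEK293 cells carrying mu-opioid receptor only with no TRPC4 channel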). The settings on record: HEK293 mu-opioid receptor cells, Fluo-4 calcium flux, at 10 µM, compound added before EC20 DAMGO stimulus; stronger effect = higher value.

Sequence of Short transient receptor potential channel 4 (Mus musculus) (Q9QUQ5 whole entry, looked up): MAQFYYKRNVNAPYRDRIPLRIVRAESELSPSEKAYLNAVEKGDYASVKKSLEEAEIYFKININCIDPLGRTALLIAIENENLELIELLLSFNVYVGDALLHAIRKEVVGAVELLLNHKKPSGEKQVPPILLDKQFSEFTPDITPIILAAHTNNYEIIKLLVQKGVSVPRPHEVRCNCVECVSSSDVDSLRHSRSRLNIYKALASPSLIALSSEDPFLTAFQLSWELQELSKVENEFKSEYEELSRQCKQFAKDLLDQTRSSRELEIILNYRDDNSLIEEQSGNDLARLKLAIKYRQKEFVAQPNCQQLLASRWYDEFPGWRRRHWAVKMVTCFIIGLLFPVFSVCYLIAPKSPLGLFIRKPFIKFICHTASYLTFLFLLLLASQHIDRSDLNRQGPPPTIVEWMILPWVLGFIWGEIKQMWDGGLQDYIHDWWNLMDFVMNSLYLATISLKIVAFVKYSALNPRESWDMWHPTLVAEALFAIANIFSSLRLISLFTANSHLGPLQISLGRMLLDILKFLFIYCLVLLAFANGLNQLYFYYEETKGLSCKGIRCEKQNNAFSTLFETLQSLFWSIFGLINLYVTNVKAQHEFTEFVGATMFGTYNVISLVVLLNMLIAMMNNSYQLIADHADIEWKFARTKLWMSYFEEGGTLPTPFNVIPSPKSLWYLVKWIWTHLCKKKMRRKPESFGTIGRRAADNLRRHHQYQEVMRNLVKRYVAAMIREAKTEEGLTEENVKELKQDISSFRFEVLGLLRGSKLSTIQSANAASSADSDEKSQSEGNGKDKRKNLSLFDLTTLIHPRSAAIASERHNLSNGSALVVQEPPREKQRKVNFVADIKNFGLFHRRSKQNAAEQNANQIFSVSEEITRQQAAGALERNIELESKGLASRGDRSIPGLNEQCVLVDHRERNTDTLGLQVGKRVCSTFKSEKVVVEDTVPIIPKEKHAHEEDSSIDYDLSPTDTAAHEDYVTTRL
Sequence of Short transient receptor potential channel 6 (Mus musculus) (Q61143 whole entry, looked up): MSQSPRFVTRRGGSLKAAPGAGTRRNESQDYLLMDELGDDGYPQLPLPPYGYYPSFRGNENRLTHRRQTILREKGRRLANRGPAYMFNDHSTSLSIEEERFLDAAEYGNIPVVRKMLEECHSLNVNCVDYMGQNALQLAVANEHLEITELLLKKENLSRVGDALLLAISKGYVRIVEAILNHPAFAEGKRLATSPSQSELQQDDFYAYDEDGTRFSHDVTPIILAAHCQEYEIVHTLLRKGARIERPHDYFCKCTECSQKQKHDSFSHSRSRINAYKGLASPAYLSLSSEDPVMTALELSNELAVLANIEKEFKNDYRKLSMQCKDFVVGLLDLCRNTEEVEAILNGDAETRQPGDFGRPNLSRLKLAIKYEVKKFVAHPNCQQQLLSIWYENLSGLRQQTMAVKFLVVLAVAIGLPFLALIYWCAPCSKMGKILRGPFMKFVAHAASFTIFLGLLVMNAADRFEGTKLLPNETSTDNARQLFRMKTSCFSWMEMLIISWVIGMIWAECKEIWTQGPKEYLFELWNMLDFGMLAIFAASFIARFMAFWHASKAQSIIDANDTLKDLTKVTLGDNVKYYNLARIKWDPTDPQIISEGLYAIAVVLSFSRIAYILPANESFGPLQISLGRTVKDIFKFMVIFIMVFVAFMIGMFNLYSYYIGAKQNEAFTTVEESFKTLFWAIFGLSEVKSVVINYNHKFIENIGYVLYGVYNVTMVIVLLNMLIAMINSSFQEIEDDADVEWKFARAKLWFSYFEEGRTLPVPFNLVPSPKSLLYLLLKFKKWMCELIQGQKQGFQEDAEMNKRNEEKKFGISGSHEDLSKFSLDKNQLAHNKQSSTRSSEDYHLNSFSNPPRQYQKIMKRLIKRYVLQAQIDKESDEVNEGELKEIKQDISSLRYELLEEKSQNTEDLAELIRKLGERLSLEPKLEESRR

The term inhibition denotes the change of the read-out against control, counted positive when it falls. Turning to `CCOC(=O)C1CCN(C2CCN(C(=O)c3oc4c(C)c(C)ccc4c3C)CC2)CC1`, the result in assay [1], in [2], in assay [3], in assay [4], in [6] and in assay [7] was inactive. In addition, the outcome in [8], in [9], in assay [10], in [11], in assay [12] and in assay [13] was inactive. Besides, the outcome in assay [14], in [15] and in [16] was inactive. Moreover, the inhibition in assay [5] was 95% (active).
As to `c1ccc(Cn2c(NCc3ccco3)nc3ccccc32)cc1`, the result in assay [1], in assay [2], in assay [3], in assay [4], in assay [7] and in assay [8] was inactive. The compound was classed as inactive in [9], in assay [10], in assay [11], in assay [12], in assay [14] and in assay [15]. Besides, the outcome in assay [16] was inactive. The results for the inhibition in [5], in assay [6] and in assay [13] were 95% (active), 75% (active) and 25.2% (active), respectively.
Consider `CC1CCc2nc(NC(=O)CN3CCN(Cc4ccc5c(c4)OCO5)CC3)sc2C1` (stereo not given), for which the result in assay [1], in [2], in assay [3], in assay [4], in assay [6] and in assay [7] was inactive. Besides, the outcome in [8], in assay [9], in assay [10], in [11], in assay [12] and in [14] was inactive. The result in [15] and in assay [16] was inactive. Besides, the inhibition in assay [5] is 77% (active); in assay [13], 28.7% (active).
For the compound `O=C(c1cccc(C(=O)N2CCN(c3ccccc3)CC2)c1)N1CCN(c2ccccc2)CC1`, the result in assay [1], in [2], in assay [3], in assay [4], in [7] and in assay [8] was inactive. Besides, the compound was classed as inactive in assay [9], in assay [10], in [11], in assay [12], in [14] and in assay [15]. Further, in assay [16], the outcome was inactive. The inhibition in assay [5] is 92% (active); in assay [6], 46% (active); in assay [13] it was 26.9% (active).
On to `CN(C)C(CNC(=O)c1oc2ccccc2c1CSc1ncn[nH]1)c1ccco1` (stereo not given), for which the result in assay [1], in assay [2], in assay [3], in assay [4], in assay [7] and in assay [8] was inactive. Moreover, the compound was called inactive in assay [9], in assay [10], in assay [11], in assay [12], in assay [13] and in [14]. Also, the result in assay [15] and in assay [16] was inactive. Besides, the inhibition in [5] was 85% (active); in [6] it was 48% (active).
In the case of `Cc1cccc(C(=O)Nc2sc(-c3ccccc3)cc2C(=O)O)c1`, the outcome in [1], in assay [2], in assay [3], in assay [4], in [6] and in [7] was inactive. In addition, the outcome in [8], in assay [9], in [10], in assay [11], in assay [12] and in assay [14] was inactive. Also, the result in assay [15] and in assay [16] was inactive. Moreover, the inhibition in assay [5] was 98% (active); in [13] it was 19.4% (active).
Regarding `Cc1nn(-c2ccccc2)c(Cl)c1CN(C(=O)CCl)c1ccc(Cl)cc1`, the outcome in assay [1], in [2], in assay [3], in assay [4], in assay [7] and in assay [8] was inactive. Moreover, the call in [9], in assay [10], in [11], in [12], in [14] and in assay [15] was inactive. The result in assay [16] was inactive. The inhibition was 93% (active) in assay [5], 69% (active) in assay [6] and 2.77% (active) in assay [13].
In the case of `Cc1nn(-c2ccccc2)c2[nH]c(C(F)(F)F)cc(=O)c12`, the result in assay [1], in assay [2], in assay [3], in assay [4], in assay [6] and in assay [7] was inactive. Further, the outcome in [8], in assay [9], in [10], in assay [11], in assay [12] and in [14] was inactive. The result in [15] and in assay [16] was inactive. Further, the inhibition is 49% (active) in assay [5] and 31.7% (active) in [13].
Regarding `COCCn1c(SCc2cccc([N+](=O)[O-])c2)nc2ccccc2c1=O`, the outcome in assay [1], in assay [2], in assay [3], in assay [4], in assay [7] and in [8] was inactive. The compound was called inactive in assay [9], in [10], in assay [11], in assay [12], in assay [14] and in assay [15]. For the same compound, the outcome in assay [16] was inactive. The inhibition in [5] is 94% (active); in assay [6], 45% (active); in [13], 20.4% (active).
Regarding `O=C(C[n+]1cc(-c2ccc(Cl)c(Cl)c2)n2c1CCC2)N1c2ccccc2Sc2ccccc21`, the outcome in [1], in assay [2], in [3], in assay [4], in assay [6] and in [7] was inactive. The outcome in assay [8], in assay [10], in assay [11], in assay [12], in assay [14] and in assay [15] was inactive. For the same compound, the outcome in [16] was inactive. Also, the inhibition in [5] was 75% (active); in [9], 53.5% (active); in assay [13], 18.7% (active).
For `Cc1c(N(C)S(=O)(=O)c2cc(C(=O)NCC3CCCO3)ccc2Cl)c(=O)n(-c2ccccc2)n1C` (stereo not given), the outcome in [1], in [2], in assay [3], in assay [4], in assay [7] and in [8] was inactive. For the same compound, the result in [9], in [10], in assay [11], in assay [12], in [13] and in [14] was inactive. The result in assay [15] and in assay [16] was inactive. The inhibition in [5] was 84% (active); in assay [6], 45% (active).
As for `COc1cccc(C(=O)C2CCCN(Cc3cccn3-c3ccccn3)C2)c1` (stereo not given), the outcome in assay [1], in assay [2], in assay [3], in assay [4], in assay [6] and in [7] was inactive. Moreover, the outcome in [8], in [10], in [11], in [12], in assay [14] and in assay [15] was inactive. Also, the outcome in assay [16] was inactive. Also, the inhibition is 44% (active) in assay [5], 38% (active) in [9] and 35.6% (active) in assay [13].
In the case of `CC12CN3CC(C)(CN(C1)C3c1ccc(Cl)cc1Cl)C2O` (stereo not given), in assay [1], the activation is 66% (active). Further, the result in [2], in [3], in assay [4], in [5], in assay [7] and in assay [8] was inactive. Moreover, the compound was classed as inactive in [9], in assay [10], in assay [11], in assay [12], in assay [13] and in assay [14]. The outcome in assay [15] and in assay [16] was inactive. Besides, the inhibition in assay [6] was 64% (active).
As to `CC#CC[N+](C)(C)CCCCCCCCCCCC`, the result in assay [1], in assay [2], in assay [3], in [4], in [7] and in assay [8] was inactive. Further, the outcome in assay [10], in assay [11], in assay [12], in [14], in assay [15] and in assay [16] was inactive. The inhibition in [5] was 97% (active); in assay [6] it was 55% (active); in assay [9], 36% (active); in assay [13], 9.36% (active).
Consider `Cc1cccc(C)c1-n1cccc1/C=C1\SC(=S)N(c2cccc(C(=O)O)c2)C1=O`, for which the outcome in assay [1], in [2], in [3], in assay [4], in [6] and in [7] was inactive. For the same compound, the result in assay [8], in assay [9], in [10], in assay [11], in [12] and in assay [14] was inactive. The result in assay [15] and in [16] was inactive. For the same compound, the figures for the inhibition in assay [5] and in [13] were 89% (active) and 23.2% (active), respectively.
